Screens: PubChem BioAssay, National Center for Advancing Translational Sciences (NCATS)
This is a sample that favours compounds with a hit; in the whole collection about 2.2% have one here.
Giardia kill: kills Giardia lamblia; activity change, % at 7.66 µM, hits read low; Giardia lamblia trophozoite viability; 0.15% of 340,000 active; in the data active = activity change below about -80%; inconclusive = between about -30% and that limit;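 also: parasites exposed to compound for two days anaerobically before the ATP read; % is scaled to controls: 0 for no effect and ±100 for the full control effect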
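Luminescent ATP signal served as the viability read-out, measured 15-30 min after adding ATP detection reagent to trophozoites that had been incubated with compounds for 48 hrs at 37 deg C anaerobically at 100 cells/well.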
mIDH1 inhibitor: human IDH1 R132H inhibition | O75874 | IDH1-R132H enzyme, NADPH consumption, diaphorase/resazurin fluorescence | Potency, µM (titrated, usually from 76.6 µM), for inactives: at the highest dose activity change, negative = inhibition, actives largely listed as inhibitors | 0.093% of 390,000 active | AID 602179; also: potency is read from the fitted curve at half-maximal effect; % is scaled to controls: 0 for no effect and ±100 for the full control effect; nearly all actives have a fitted effect of over 65% in size
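IDH1-R132H (0.5 ug/mL dispensed) in pH 7.5 Tris buffer was preincubated 30 min with compound, then given a substrate mix of 0.016 mM NADPH and 2 mM alpha-KG for 80 min at room temperature; remaining NADPH was read by diaphorase/resazurin fluorescence.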
TrxR1 substrate: substrates of rat thioredoxin reductase 1. O89049. purified TrxR1 substrate turnover, NADPH consumption readout. Potency, µM (titrated, usually from 114 µM), for the others: top-dose activity change, negative = substrate turnover. 0.01% of 390,000 active. AID 588456; also: potency is read from the fitted curve at half-maximal effect; % is scaled to controls: 0 for no effect and ±100 for the full control effect; nearly all actives have a fitted effect of over 50% in size
Target sequence (O89049 whole entry, looked up): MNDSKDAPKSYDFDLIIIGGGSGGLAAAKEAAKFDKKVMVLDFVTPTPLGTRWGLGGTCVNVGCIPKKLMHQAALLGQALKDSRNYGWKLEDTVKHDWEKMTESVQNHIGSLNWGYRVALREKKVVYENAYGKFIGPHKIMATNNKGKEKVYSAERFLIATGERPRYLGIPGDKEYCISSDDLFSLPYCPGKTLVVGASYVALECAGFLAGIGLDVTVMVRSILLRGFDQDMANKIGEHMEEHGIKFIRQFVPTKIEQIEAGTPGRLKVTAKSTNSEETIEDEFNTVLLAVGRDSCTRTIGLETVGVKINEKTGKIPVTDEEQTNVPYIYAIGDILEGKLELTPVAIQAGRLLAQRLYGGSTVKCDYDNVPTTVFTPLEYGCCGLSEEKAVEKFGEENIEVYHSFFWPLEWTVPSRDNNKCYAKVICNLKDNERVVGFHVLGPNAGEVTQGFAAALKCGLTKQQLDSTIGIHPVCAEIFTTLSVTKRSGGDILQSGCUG
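Rat TrxR1, dispensed at 90 nM, was prereduced with 400 uM NADPH (final) for 5 min at ~22 deg C, then incubated with compound 15 min before 400 uM selenite. A first-read NADPH fluorescence drop versus no-compound background flagged substrates.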
TrxR1 inh: blocks rat thioredoxin reductase 1; recombinant rTrxR1, NADPH fluorescence consumption, selenite substrate; Potency, µM (series often up to 114 µM), without a hit: at the top dose activity change, negative = inhibition, actives largely listed as inhibitors; 1% of 390,000 active; AID 588453; also: potency is read from the fitted curve at half-maximal effect; % is scaled to controls: 0 for no effect and ±100 for the full control effect; nearly all actives have a fitted effect of over 65% in size
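Rat TrxR1 (90 nM in the dispensed reagent) was pre-reduced with 400 uM NADPH for 5 min at room temperature, then incubated with compound for 15 min. After 400 uM selenite was added, NADPH fluorescence (Ex 340/Em 450 nm) was followed for 8 min.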
IL2 activator: activators of IL-2. activation, % (series mostly up to about 46 µM). AID 652025. IL-2 activation reporter assay, cell-based qHTS; stimulated with anti-CD3/CD4/CD28 beads; in transgenic mouse T cells. 0.065% of 360,000 active; in the data active = activation above about 50%; inconclusive = mostly about 30% to 49%; also: 0% is about no effect
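Unstimulated transgenic mouse T cells, 750 per well, received compound and, after 60 minutes, anti-CD3/anti-CD4 bead plus anti-CD28 stimulation. EGFP and DsRed were quantified after 18 hours.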
BRCA1 expr up: BRCA1 expression activation. MCF7-BRCA1-FFLuc reporter, luminescence, 48 h; response scale: scaled: vehicle 0%, 10 µM genistein 100%. Potency, µM (highest dose often 46.1 µM), inactives show top-dose activation, most hits filed as activators. 1.1% of 380,000 active; also: potency is read from the fitted curve at half-maximal effect; nearly all actives have a fitted effect of over 80% in size
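Reporter cells (MCF7, BRCA1 promoter-firefly luciferase) received library compounds across a concentration series for 48 h. End-point luminescence was measured and concentration-effect curves derived after normalization.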
Numbers without * were called inactive; ? = inconclusive; . = not tested or not shown; [ ] = dose if it differs, or a comment. Unless noted, calls follow the shape of the dose curve; as a rule, active = well fitted curve in the direction sought with a large enough effect; inconclusive = small, poorly fitted or top-dose-only effect, or another doubt; inactive = no such curve, though single readings can be large; an effect the other way counts as inactive or inconclusive.

SMILES | Giardia kill | mIDH1 inhibitor | TrxR1 substrate | TrxR1 inh | IL2 activator | BRCA1 expr up
COc1cc2c(cc1OC)C(COc1cc(C)cc(C)c1)N(C(=O)C(C)(C)C)CC2 (configuration not stated) | . | -3% | 1%[57.1 µM] | 8%[57.1 µM] | . | -16%
CN(C(=O)CSc1ncnc2sccc12)C1CCCCC1 | -3 | 0% | -5% | -7% | -3 | 4µM*
Cn1c(N/N=C/c2cc3ccccc3nc2Cl)nc2ccccc21 | -88* | 6% | 4%[11.4 µM] | 23%[11.4 µM] | 7 | -3%
O=C(NC(N1CCOCC1)C(Cl)(Cl)Cl)c1ccc(F)cc1 (configuration not stated) | 15 | 7% | 13%[57.1 µM] | -38% | 1 | -4%
COc1cc2c(NC3CCN(C)CC3)nc(N3CCCCC3)nc2cc1OCCOCCN1CCCC1 | . | . | 94% | -27% | . | -13%
Cn1cccc1/C=N/NC(=O)c1ccncc1 | -13 | 3% | -17% | -21% | 0 | 1%
O=C(NC1CCCCC1)c1cc(-c2ccc(O)cc2)on1 | 1 | -7% | 4% | 20% | 1 | ?
COc1ccc(-c2nc(N)n(S(=O)(=O)c3ccc(C)cc3)n2)cc1 | 10 | 2% | -16%[57.1 µM] | 19%[57.1 µM] | -1 | -5%
CC(Nc1nc(N2CCNCC2)nc2ccccc12)c1ccccc1 (configuration not stated) | -84* | ? | 40% | 8%[57.1 µM] | -3 | -38%
COc1ccc(-c2cc(C(F)(F)F)nc(N)n2)cc1 | -5 | -3% | 8% | 12% | 0 | 2%
Cc1ccccc1NCc1ccc(O)c2ncccc12 | 8 | 4% | 8% | 0.63µM* | -3 | -84%
O=C(CSc1nnc(COc2ccccc2)n1Cc1ccco1)NCc1ccco1 | 14 | -8% | 5% | 11µM* | -1 | 10%
Clc1ccc2c(N/N=C/c3cccnc3)ccnc2c1 | 4 | 0% | 4%[57.1 µM] | 8%[57.1 µM] | -1 | 38%
CC1(C)CC(=O)C(C2C3=C(CC(C)(C)CC3=O)Oc3ccccc32)C(=O)C1 (configuration not stated) | -9 | 4% | -6% | 56µM* | 0 | 0%
CCOCc1nnc(NC(=O)c2ccc(OC)cc2)s1 | -4 | -9% | 5% | 0%[57.1 µM] | 2 | 13µM*
CC(C)c1cc(-c2nc(-c3ccc(Cl)cc3)no2)n[nH]1 | . | -9% | -3%[57.1 µM] | 10%[57.1 µM] | . | .
Cc1ccc2nc(NC(=O)COC(=O)c3ccncc3)sc2c1 | 12 | 3% | 5%[57.1 µM] | 22%[57.1 µM] | 0 | 8.9µM*
O=C(O)c1cc(Cl)c(Cl)cc1C(=O)N1CCCC1 | -91* | 1% | 8% | 11% | -3 | -15%
COc1ccc(-c2ccccc2)c2oc(-c3ccco3)cc(=O)c12 | -2 | -4% | 7%[57.1 µM] | 32µM* | 0 | 0%
CN(CCO)c1cc(N2CCC3(CC2)OCCO3)c2nonc2c1[N+](=O)[O-] | -29 | 7% | -33% | 28µM* | 0 | -18%
O=C(CCCc1ccccc1)Nc1ccccn1 | -5 | 5% | -2% | 8% | -2 | 63%
Cc1ccc(/C=C/c2nc3ccccc3c(=O)[nH]2)cc1 | -90* | 6% | 55% | 37% | 1 | 4%
Cc1nn(C)c(C(=O)N/N=C/c2ccc(Br)cc2)c1Cl | -12 | 6% | 3% | 1% | -1 | -14%
COc1ccccc1NC(=O)c1sc2nc(-c3cc4cc(Cl)ccc4oc3=O)[nH]c(=O)c2c1C | . | 6% | ? | -9% | . | .
CCn1cc([N+](=O)[O-])c(C(=O)Nc2ccc3c(c2)OCCO3)n1 | 0 | 7% | 10% | 9% | -2 | 5µM*
SMILES | Giardia kill | mIDH1 inhibitor | TrxR1 substrate | TrxR1 inh | IL2 activator | BRCA1 expr up
CCOC(=O)c1ccccc1NS(=O)(=O)c1c(-c2ccc(C)cc2)csc1C(=O)OC | . | 1% | 2%[57.1 µM] | 12%[57.1 µM] | . | .
COc1ccc2cc(C3CC(c4ccco4)=NN3S(C)(=O)=O)c(Cl)nc2c1 (configuration not stated) | -1 | 0% | 1% | 50µM* | -3 | -15%
CC1CCC(NC(=O)CCc2cn(Cc3ccc(F)cc3)c3ccccc23)CC1 (configuration not stated) | . | 0% | -3% | 27% | . | .
COc1ccc(S(=O)(=O)N2CCCN(CC(=O)Nc3ccc4c(c3)OCO4)CC2)cc1 | -7 | 3% | -8% | 79µM* | -2 | -20%
CCN(CC1CCCO1)C(=O)c1cc(COc2cc(C)c(Cl)c(C)c2)on1 (configuration not stated) | 22 | 3% | 4% | 1% | -1 | 6.3µM*
CCOC(=O)/C=C1\CN(Cc2ccc(OC)cc2)S(=O)(=O)c2ccc(C(F)(F)F)cc21 | . | . | -6% | 25µM* | . | .
Cc1cc(OCc2cc(C(=O)N(C)C(C)c3ccccn3)no2)cc(C)c1Cl (configuration not stated) | 18 | 8% | 6%[57.1 µM] | 21%[57.1 µM] | -1 | 11µM*
CCCCSc1ncc(C(=O)OCC)c(N)n1 | -4 | 6% | -8% | -1% | 0 | 3.5µM*
Cc1cccc(N2CCN(C(=O)Cn3nc(Cc4cccnc4)c4ccccc4c3=O)CC2)c1C | . | 2% | -2% | 21% | . | .
O=C(N/N=C/c1ccc(-n2ccnc2)cc1)c1cccs1 | 0 | -9% | -9% | 4% | -2 | 11µM*
Cc1ccccc1CS(=O)(=O)Cc1ccc(C(=O)NCCc2ccc(Cl)cc2)o1 | . | 1% | -3%[57.1 µM] | 6%[57.1 µM] | . | .
Cc1ccccc1CNC(=O)Nc1ccc(Cl)cc1 | -2 | -4% | -2% | 12% | -1 | 7.1µM*
CCOC(=O)c1c(C)[nH]c(N=Nc2ccc(OC)cc2)c1C | -1 | 4% | -13% | 4% | 0 | 6.3µM*
Cc1ccc2[nH]c3c(=O)n(CC(=O)N4CCCC(C)C4)ncc3c2c1 (configuration not stated) | . | -13% | 19% | 13% | . | .
O=C(Cn1ncc(Cl)c(Cl)c1=O)NC1CCCCC1 | 7 | 0% | 1% | 56µM* | -1 | -83%
O=C1CC(N2CCC(Cc3ccccc3)CC2)C(=O)N1CCc1ccccc1 (configuration not stated) | -16 | 5% | 1% | 32µM* | 2 | 10%
Cc1cc(N2CCN(c3cccc(C)c3C)CC2)n2nc(C)c(-c3ccc(Cl)cc3)c2n1 | . | 5% | 19% | -9% | . | 1%
